# Assay outcomes as filed in PubChem BioAssay.
# A selection: hits, their analogues and other compounds. The true share with any hit is near 2.4%.
# D2 ag-1: agonists of human D2 dopamine receptor; P14416; HEK293 T-REx D2 cells, calcium flux agonist mode; activation, % at 2 µM; 340,000 compounds, 0.53% hits;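 active means activation over 3 SD above normal in the single-dose calcium agonist read, cut at about 30% in these data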; further: 0% is about no effect
# Target sequence (P14416 whole entry, looked up): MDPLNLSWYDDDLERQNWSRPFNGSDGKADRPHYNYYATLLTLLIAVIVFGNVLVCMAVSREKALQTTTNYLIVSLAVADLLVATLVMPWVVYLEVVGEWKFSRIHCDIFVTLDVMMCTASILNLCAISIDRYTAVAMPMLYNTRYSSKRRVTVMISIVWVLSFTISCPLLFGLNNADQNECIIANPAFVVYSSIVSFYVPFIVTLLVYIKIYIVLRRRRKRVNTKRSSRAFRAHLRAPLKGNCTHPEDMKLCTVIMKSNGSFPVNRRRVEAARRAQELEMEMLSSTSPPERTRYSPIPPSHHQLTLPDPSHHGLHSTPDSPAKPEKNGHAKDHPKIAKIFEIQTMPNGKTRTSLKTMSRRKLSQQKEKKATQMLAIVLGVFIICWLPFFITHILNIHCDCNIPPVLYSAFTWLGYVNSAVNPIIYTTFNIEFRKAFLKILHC
#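 In this primary screen, compounds producing a positive calcium signal within 180 s of addition to tetracycline-induced, force-coupled HEK293 Trex D2 cells are flagged; cells are dye-loaded with a no-wash calcium kit beforehand.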
# D2 ag-2: human D2 receptor agonism in beta-arrestin assay. P14416. DiscoveRx PathHunter D2 beta-arrestin, luminescence, 90 min; 100% = 57 uM dopamine signal. activation, % (test concentration not listed). 360,000 compounds, 0.084% hits; in the data active means activation above about 40%
#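 Agonist mode: compounds alone added to overnight-plated D2 PathHunter cells for 90 min at 37 C, with 57 uM final dopamine (EC100) defining full response. Beta-arrestin recruitment detected by chemiluminescent reagent, read after 1 h at ambient temperature.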
# D2 PAM-1: positive allosteric modulators of human D2 dopamine receptor | P14416 | DiscoveRx D2 beta-arrestin cells, luminescence, 90 min; 100% = 57 uM dopamine signal | potentiation, % (test concentration not listed) | 360,000 compounds, 0.23% hits | AID 624464; in the data active means potentiation above about 50%
#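 PathHunter beta-arrestin assay in DiscoveRx D2 cells. Compounds were added with an EC20 of dopamine (50 nM final) for 90 min at 37 deg C. Luminescence was read 1 h after detection reagent, with 57 uM dopamine as the EC100 control.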
# D2 PAM-2: positively modulates the human D2 dopamine receptor allosterically; P14416; HEK293 T-REx D2, calcium flux, EC20 dopamine potentiation; potentiation, % at 10 µM; 340,000 compounds, 0.34% hits;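 active means potentiation over 3 SD above the plate norm, cut at about 30% in these data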; further: 0% is about no effect
#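 Tetracycline-induced Hek293 Trex D2 cells, force-coupled to calcium, loaded with no-wash calcium dye. Compound added with 180 s kinetic read for agonism, then EC20 dopamine and a further 180 s read for potentiation.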
# D2 antagonist: antagonizes the human D2 dopamine receptor; HEK293 TREx D2 cells, calcium flux, dopamine EC80; inhibition, % at 10 µM; 340,000 compounds, 2% hits; in the data active means inhibition above about 30%; inactive means below that, where a call was filed; further: 0% is about no effect
#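 Compounds are added to dye-loaded, induced HEK293 T-REx cells coupled to calcium release via D2; after a 3 min kinetic read an EC80 dopamine stimulus is given and fluorescence is recorded for 3 more min.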
# The depositor's hits bear a star; ? = inconclusive; nt = no result given.
SMILES,D2 ag-1,D2 ag-2,D2 PAM-1,D2 PAM-2,D2 antagonist
COc1cccc(/C=C/C(=O)Nc2cccc(C(C)=O)c2)c1OC,0,6,-5,-19,-1
COc1ccc(/C=N/NC(=O)c2ccc(Br)cc2)c(OC)c1,1,0,-20,-28,33*
COc1ccc(OC)c(-c2nn(-c3ccccc3)cc2C(=O)NCC(c2ccco2)N2CCCC2)c1 (stereo not drawn),0,-3,-35,-20,36*
Cc1ccc(-c2noc(CCC(=O)NCCCN3CCN(c4ccc(F)cc4)CC3)n2)cc1,0,0,-12,-19,61*
O=C(CCN1CCN(c2ccccc2F)CC1)c1ccc(Br)cc1,10,1,-13,-18,34*
COc1ccc(OC)c(/C=C/C(=O)N(C)CC(=O)Nc2ccc(N3CCOCC3)cc2)c1,1,1,-27,-8,40*
CN(C)c1ccc(C(=O)/C=C/c2cccnc2)cc1,nt,-3,-13,nt,nt
O=C1C=C(c2ccccc2)CC(c2cccs2)C1n1cnc([N+](=O)[O-])c1 (stereo not drawn),-1,1,21,13,-25
COc1ccc(CNS(=O)(=O)c2ccc3c(c2)N(C(C)=O)CCO3)cc1,1,-2,-21,-20,-2
CCn1c(SCC(=O)Nc2ccc(C(=O)OC)cc2)nc2cccnc21,-1,-2,-11,35*,-1
O=C(N/N=C/c1cc(Br)cs1)c1c[nH]c2ccccc12,0,-11,-14,4,2
CC(C)N=c1scc(-c2cccs2)n1/N=C/c1ccc(O)c(O)c1O,5,?,55*,4,-8
CCOC(=O)CC1=C(C#N)C(c2cccnc2)C(C(=O)OCC)=C(N)O1 (stereo not drawn),0,-1,-9,2,38*
Nc1cc(N)nc(SCCc2ccccc2)n1,1,2,1,-1,47*
O=S(=O)(c1ccc(SCCOc2cccc(Br)c2)nc1)N1CCCC1,0,-2,-29,-3,42*
COc1cc(CNCCCSc2nnnn2C)cc(Br)c1OC,0,nt,nt,-17,nt
O=C(c1ccc2c(c1)N(Cc1ccccc1)C(=O)c1ccccc1S2(=O)=O)N1CCc2ccccc21,0,nt,nt,-5,nt
CNC(=O)CSc1nnnn1-c1cc(C)ccc1C,-1,-4,-13,46*,4
Cn1c(=O)c2c(nc(N3CCOCC3)n2Cc2cccc(Br)c2)n(C)c1=O,-2,nt,nt,-8,nt
COCc1cc(C)nc2c1C(=O)NC(c1ccc(F)cc1)N2Cc1ccccc1 (stereo not drawn),0,nt,nt,1,nt
CCNC(=O)C1(C)CCN(C(=O)c2ccccc2OC)C1 (stereo not drawn),nt,-3,-15,nt,nt
O=C(Cn1nc(-c2ccccc2)ccc1=O)NCCN1CCN(c2cccc(Cl)c2)CC1,0,-1,-14,-19,64*
CSc1ccc(CN2CCCC(CO)(Cc3ccccc3)C2)cc1 (stereo not drawn),0,-2,-12,-27,51*
COc1ccc(Cl)cc1NC(=O)NCc1ccco1,0,-5,-11,-16,18
COc1ccccc1CCNC(=O)C(=O)NCC1OCCN1S(=O)(=O)c1ccc(Cl)cc1 (stereo not drawn),1,-3,-5,-3,36*
CCCOc1ccc(CNC(=O)C2CCN(c3nc4ccccc4nc3C(F)(F)F)CC2)cc1,nt,nt,nt,-5,nt
O=S1(=O)NC(=NCc2ccccc2)c2ccccc21,0,-3,5,-7,30*
Cc1ccc(C(=O)O/N=C(\N)c2cccc([N+](=O)[O-])c2)cc1,1,?,60*,0,-5
COc1ccc(CNC(=O)CN2C(=O)COc3ccc(S(=O)(=O)Nc4ccccc4)cc32)cc1,1,nt,nt,-3,nt
